In PubChem BioAssay (EPA / NIEHS):
Results filed as inconclusive are left out. Calls of active or inactive are those of the source. Rule for the calls: active = hit-call score of the fitted dose curve at least 0.9, where 1 is the maximum; inconclusive = response in the unintended direction; inactive = score below 0.9.

Assays:
[1] = target: human Colony Stimulating Factor 1 Receptor (CSF1R), CSF1R (gene 1436) (UniProt P07333); assay: NVS_ENZ_hCSF1R: NovaScreen (NVS) Enzymatic Assay for human Colony Stimulating Factor 1 Receptor (CSF1R) (AID 2283150)
Procedure, shortened: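 Compounds screened in duplicate at 25 uM, then concentration-response (top 50 uM) for those passing threshold such as 30% inhibition; recombinant CSF1R activity measured 1 h post-dosing via fluorescent substrate/product mobility-shift separation, loss of signal versus DMSO.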

[2] = target: human Dual Specificity Protein Phosphatase 3 (DUSP3), DUSP3 (gene 1845) (UniProt P51452); assay: NVS_ENZ_hDUSP3: NovaScreen (NVS) Enzymatic Assay for human Dual Specificity Protein Phosphatase 3 (DUSP3) (AID 2283152);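 note: phosphatase activity of recombinant human DUSP3 on a fluorogenic substrate without cells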
Procedure, shortened: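 Cell-free fluorescence-intensity enzyme activity assay with recombinant protein and substrate; loss of signal fitted relative to DMSO baseline. Primary screen in duplicate at 25 uM, actives then run in concentration series; measured 0 h after dosing.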

[3] = target: human Elastase, ELANE (gene 1991) (UniProt P08246); assay: NVS_ENZ_hElastase: NovaScreen (NVS) Enzymatic Assay for human Elastase (AID 2283153)
Procedure, shortened: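 Concentration-response to 50 uM max, run singly for chemicals passing a threshold (e.g., 30% inhibition) in a duplicate 25 uM single-point screen. Neutrophil-derived human elastase, absorbance read-out of enzyme activity at 1.5 h; DMSO baseline.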

[4] = target: human Ephrin type-A Receptor 1 (EphA1), EPHA1 (gene 2041) (UniProt P21709); assay: NVS_ENZ_hEphA1: NovaScreen (NVS) Enzymatic Assay for human Ephrin type-A Receptor 1 (EphA1) (AID 2283158);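 note: activity is signal loss versus DMSO meaning EphA1 kinase inhibition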
Procedure, shortened: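 Biochemical kinase assay run cell-free; 1 h incubation; readout is fluorescence with mobility-shift separation of product. Concentration-response up to 50 uM for actives from a 25 uM screen.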

[5] = target: human FYN Proto-Oncogene, Src family Tyrosine Kinase (Fyn), FYN (gene 2534) (UniProt P06241); assay: NVS_ENZ_hFyn: NovaScreen (NVS) Enzymatic Assay for human FYN Proto-Oncogene, Src family Tyrosine Kinase (Fyn) (AID 2283161)
Procedure, shortened: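 Cell-free kinase activity read by fluorescence after mobility-shift separation of substrate and product, 1 h post-dose. Initial single concentration 25 uM in duplicate, then concentration-response follow-up; DMSO baseline.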

[6] = target: Glycogen synthase kinase-3 beta (Homo sapiens) (UniProt P49841); assay: NVS_ENZ_hGSK3b: NovaScreen (NVS) Enzymatic Assay for human Glycogen Synthase Kinase-3 beta (GSK3b) (AID 2283165)
Procedure, shortened: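 Recombinant enzyme with specific fluorescent substrate, 1 h, product separated by electrophoretic mobility shift. Primary duplicate screen at 25 uM; actives (e.g. 30% inhibition) followed in singleton concentration-response to 50 uM. Signal loss fitted versus DMSO.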

[7] = target: human Janus Kinase 2 (Jak2), JAK2 (gene 3717) (UniProt O60674); assay: NVS_ENZ_hJak2: NovaScreen (NVS) Enzymatic Assay for human Janus Kinase 2 (Jak2) (AID 2283169)
Procedure, shortened: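 Single-point duplicate screen at 25 uM, with hits run in concentration series to a 50 uM top dose. Substrate-product separation by mobility shift with fluorescence detection, 1 h post-dosing; DMSO baseline.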

[8] = target: human c-Jun N-terminal Kinases (JNK2), MAPK9 (gene 5601) (UniProt P45984); assay: NVS_ENZ_hJNK2: NovaScreen (NVS) Enzymatic Assay for human c-Jun N-terminal Kinases (JNK2) (AID 2283171)
Procedure, shortened: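 Chemicals first tested in duplicate at 25 uM, then in singleton concentration series up to 50 uM, against extracted JNK2 enzyme. Activity loss read by fluorescence with mobility-shift separation 1 h post-dose; DMSO baseline.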

[9] = target: human LYN Proto-Oncogene, Src family Tyrosine Kinase (LynA), LYN (gene 4067) (UniProt P07948); assay: NVS_ENZ_hLynA: NovaScreen (NVS) Enzymatic Assay for human LYN Proto-Oncogene, Src family Tyrosine Kinase (LynA) (AID 2283173)
Procedure, shortened: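 Recombinant kinase with fluorescent substrate; product separated from substrate by electrophoretic mobility shift and read 1 h after dosing. Duplicate screen at 25 uM, then concentration-response up to 50 uM; activity scored as signal loss against DMSO.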

[10] = target: Mitogen-activated protein kinase 3 (Homo sapiens) (UniProt P27361); assay: NVS_ENZ_hMAPK3: NovaScreen (NVS) Enzymatic Assay for human Mitogen-Activated Protein Kinase 3 (MAPK 3) (AID 2283177)
Procedure, shortened: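 Chemicals were first tested in duplicate at 25 uM, with hits re-run as concentration series (max 50 uM). Recombinant enzyme activity, measured 1 h post-dose in a cell-free format, was read by fluorescence/mobility shift relative to DMSO.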

[11] = target: Collagenase 3 (Homo sapiens) (UniProt P45452); assay: NVS_ENZ_hMMP13: NovaScreen (NVS) Enzymatic Assay for human Matrix Metalloproteinase-13 (MMP13) (AID 2283182)
Procedure, shortened: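 Recombinant MMP13 cleaving fluorescent substrate, cell-free, measured 1 h after dosing. Primary duplicate screen at 25 uM; actives tested in concentration-response up to 50 uM; loss of signal relative to DMSO.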

[12] = target: human Esterase Plasma (ES), BCHE (gene 590) (UniProt P06276); assay: NVS_ENZ_hES: NovaScreen (NVS) Enzymatic Assay for human Esterase Plasma (ES) (AID 2283157)
Procedure, shortened: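 Human plasma-derived enzyme, cell-free, colorimetric readout at 0.25 h. Primary screen 25 uM in duplicate; hits (e.g. ≥30% inhibition) rerun singleton up to 50 uM. DMSO = negative control/baseline.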

[13] = target: human Casein Kinase 1-delta (CK1D), CSNK1D (gene 1453) (UniProt P48730); assay: NVS_ENZ_hCK1D: NovaScreen (NVS) Enzymatic Assay for human Casein Kinase 1-delta (CK1D) (AID 2283148)
Procedure, shortened: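 Recombinant human CK1-delta, cell-free; fluorescent substrate with electrophoretic mobility-shift separation of product, read 1 h after dosing. Single 25 uM duplicate screen, then concentration-response up to 50 uM; loss of signal vs DMSO.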

[14] = target: human Phosphodiesterase 4A1 (PDE4A1), PDE4A (gene 5141) (UniProt P27815); assay: NVS_ENZ_hPDE4A1: NovaScreen (NVS) Enzymatic Assay for human Phosphodiesterase 4A1 (PDE4A1) (AID 2283191)
Procedure, shortened: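 Fluorescent substrate turnover by recombinant PDE4A1 read after 1 h by mobility-shift separation. Primary duplicate screen at 25 uM; hits retested in concentration series with a 50 uM maximum, relative to DMSO.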

[15] = target: human Matrix Metalloproteinase-9 (MMP9), MMP9 (gene 4318) (UniProt P14780); assay: NVS_ENZ_hMMP9: NovaScreen (NVS) Enzymatic Assay for human Matrix Metalloproteinase-9 (MMP9) (AID 2283190);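 note: cell-free recombinant MMP9 protease activity read by fluorescent substrate signal; active means inhibition seen as loss of fluorescence signal versus DMSO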
Procedure, shortened: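 Extracted enzyme, fluorescent substrate, 1 h post-dose read. Single conc 25 uM in duplicate, then concentration series for actives. Activity = signal loss relative to DMSO negative control.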

[16] = target: Histone deacetylase 3 (Homo sapiens) (UniProt O15379); assay: NVS_ENZ_hHDAC3: NovaScreen (NVS) Enzymatic Assay for human Histone Deacetylase 3 (HDAC3) (AID 2283163)
Procedure, shortened: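 Cell-free enzyme format: loss of fluorescent product after mobility-shift separation, 1 h incubation, recombinant human HDAC3. Single 25 uM duplicate screen first, then concentration series to a 50 uM top for hits; DMSO as baseline.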

[17] = target: human MAP Kinase-Activated Protein Kinase 2 (MAPKAPK2), MAPKAPK2 (gene 9261) (UniProt P49137); assay: NVS_ENZ_hMAPKAPK2: NovaScreen (NVS) Enzymatic Assay for human MAP Kinase-Activated Protein Kinase 2 (MAPKAPK2) (AID 2283178)
Procedure, shortened: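 Chemicals screened in duplicate at 25 uM, then to 50 uM top concentration in concentration-response, against recombinant human MAPKAPK2; substrate conversion read 1 hr post-dosing by fluorescence after electrophoretic mobility-shift separation, loss-of-signal relative to DMSO.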

[18] = target: human Matrix Metalloproteinase-3 (MMP3), MMP3 (gene 4314) (UniProt P08254); assay: NVS_ENZ_hMMP3: NovaScreen (NVS) Enzymatic Assay for human Matrix Metalloproteinase-3 (MMP3) (AID 2283185)
Procedure, shortened: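 Fluorescent substrate turnover by recombinant MMP3 read after 1 h, signal loss scored against DMSO. Compounds first run in duplicate at 25 uM single dose, then actives confirmed by concentration series.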

[19] = target: human Mitogen- and Stress-activated Protein Kinase-1 (Msk1), RPS6KA5 (gene 9252) (UniProt O75582); assay: NVS_ENZ_hMsk1: NovaScreen (NVS) Enzymatic Assay for human Mitogen- and Stress-activated Protein Kinase-1 (Msk1) (AID 2283187)
Procedure, shortened: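 Chemicals first run in duplicate at 25 uM, with actives followed up in singleton concentration series to 50 uM maximum. Enzyme activity came from substrate/product mobility-shift separation with fluorescence detection after 1 h incubation of the recombinant protein.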

[20] = target: cAMP-dependent protein kinase catalytic subunit alpha (Homo sapiens) (UniProt P17612); assay: NVS_ENZ_hPKA: NovaScreen (NVS) Enzymatic Assay for human Protein Kinase A (PKA) (AID 2283192)
Procedure, shortened: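 Cell-free kinase activity read by fluorescence after mobility-shift separation of substrate and product, 1 h post-dosing. Single-concentration duplicate screen (25 uM) preceded singleton concentration series (top 50 uM); loss of signal versus DMSO.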

human Dual Specificity Protein Phosphatase 3 (DUSP3), DUSP3 (gene 1845), sequence (P51452 whole entry, looked up): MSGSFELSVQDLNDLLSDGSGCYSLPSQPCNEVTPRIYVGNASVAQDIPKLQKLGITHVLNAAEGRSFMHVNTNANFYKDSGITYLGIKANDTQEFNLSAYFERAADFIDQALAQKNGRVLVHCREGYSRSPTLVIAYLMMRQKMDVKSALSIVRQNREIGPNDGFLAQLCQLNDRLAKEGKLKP
human Ephrin type-A Receptor 1 (EphA1), EPHA1 (gene 2041), sequence (P21709 whole entry, looked up): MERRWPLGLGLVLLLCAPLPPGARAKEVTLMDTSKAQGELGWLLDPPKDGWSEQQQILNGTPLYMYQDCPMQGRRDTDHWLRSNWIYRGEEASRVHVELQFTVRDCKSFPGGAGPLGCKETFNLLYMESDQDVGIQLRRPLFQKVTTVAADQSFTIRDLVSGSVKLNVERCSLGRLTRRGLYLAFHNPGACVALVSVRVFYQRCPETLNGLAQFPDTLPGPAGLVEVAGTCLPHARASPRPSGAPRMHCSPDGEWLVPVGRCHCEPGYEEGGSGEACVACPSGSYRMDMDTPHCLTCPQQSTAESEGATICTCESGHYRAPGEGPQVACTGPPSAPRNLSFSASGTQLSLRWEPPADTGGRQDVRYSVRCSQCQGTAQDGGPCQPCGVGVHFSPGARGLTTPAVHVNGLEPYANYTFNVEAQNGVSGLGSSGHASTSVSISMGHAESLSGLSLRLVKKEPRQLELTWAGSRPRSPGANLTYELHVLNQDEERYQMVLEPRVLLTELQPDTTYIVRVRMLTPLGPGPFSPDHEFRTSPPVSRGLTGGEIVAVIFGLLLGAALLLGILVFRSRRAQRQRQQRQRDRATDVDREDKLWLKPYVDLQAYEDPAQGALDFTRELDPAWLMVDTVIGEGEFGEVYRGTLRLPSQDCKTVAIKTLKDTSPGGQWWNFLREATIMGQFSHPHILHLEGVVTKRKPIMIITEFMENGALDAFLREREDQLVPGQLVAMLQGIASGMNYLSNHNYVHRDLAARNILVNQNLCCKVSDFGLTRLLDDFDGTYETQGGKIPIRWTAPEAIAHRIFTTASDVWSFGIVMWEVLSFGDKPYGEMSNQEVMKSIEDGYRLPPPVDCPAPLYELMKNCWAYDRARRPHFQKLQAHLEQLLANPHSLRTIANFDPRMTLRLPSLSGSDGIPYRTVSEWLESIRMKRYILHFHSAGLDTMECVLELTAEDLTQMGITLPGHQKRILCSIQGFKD
Glycogen synthase kinase-3 beta (Homo sapiens), sequence (P49841 whole entry, looked up): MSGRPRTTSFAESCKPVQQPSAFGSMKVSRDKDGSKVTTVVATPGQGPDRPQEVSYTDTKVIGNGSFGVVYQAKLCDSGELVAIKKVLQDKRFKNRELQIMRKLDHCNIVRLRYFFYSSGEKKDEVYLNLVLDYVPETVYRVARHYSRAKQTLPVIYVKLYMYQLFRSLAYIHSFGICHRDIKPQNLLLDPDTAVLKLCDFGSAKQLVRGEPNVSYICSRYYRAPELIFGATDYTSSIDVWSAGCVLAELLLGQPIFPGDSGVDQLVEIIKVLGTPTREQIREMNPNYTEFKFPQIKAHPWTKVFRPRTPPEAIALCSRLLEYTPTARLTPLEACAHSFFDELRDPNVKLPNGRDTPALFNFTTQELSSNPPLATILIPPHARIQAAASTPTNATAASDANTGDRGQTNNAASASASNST
human Colony Stimulating Factor 1 Receptor (CSF1R), CSF1R (gene 1436), sequence (P07333 whole entry, looked up): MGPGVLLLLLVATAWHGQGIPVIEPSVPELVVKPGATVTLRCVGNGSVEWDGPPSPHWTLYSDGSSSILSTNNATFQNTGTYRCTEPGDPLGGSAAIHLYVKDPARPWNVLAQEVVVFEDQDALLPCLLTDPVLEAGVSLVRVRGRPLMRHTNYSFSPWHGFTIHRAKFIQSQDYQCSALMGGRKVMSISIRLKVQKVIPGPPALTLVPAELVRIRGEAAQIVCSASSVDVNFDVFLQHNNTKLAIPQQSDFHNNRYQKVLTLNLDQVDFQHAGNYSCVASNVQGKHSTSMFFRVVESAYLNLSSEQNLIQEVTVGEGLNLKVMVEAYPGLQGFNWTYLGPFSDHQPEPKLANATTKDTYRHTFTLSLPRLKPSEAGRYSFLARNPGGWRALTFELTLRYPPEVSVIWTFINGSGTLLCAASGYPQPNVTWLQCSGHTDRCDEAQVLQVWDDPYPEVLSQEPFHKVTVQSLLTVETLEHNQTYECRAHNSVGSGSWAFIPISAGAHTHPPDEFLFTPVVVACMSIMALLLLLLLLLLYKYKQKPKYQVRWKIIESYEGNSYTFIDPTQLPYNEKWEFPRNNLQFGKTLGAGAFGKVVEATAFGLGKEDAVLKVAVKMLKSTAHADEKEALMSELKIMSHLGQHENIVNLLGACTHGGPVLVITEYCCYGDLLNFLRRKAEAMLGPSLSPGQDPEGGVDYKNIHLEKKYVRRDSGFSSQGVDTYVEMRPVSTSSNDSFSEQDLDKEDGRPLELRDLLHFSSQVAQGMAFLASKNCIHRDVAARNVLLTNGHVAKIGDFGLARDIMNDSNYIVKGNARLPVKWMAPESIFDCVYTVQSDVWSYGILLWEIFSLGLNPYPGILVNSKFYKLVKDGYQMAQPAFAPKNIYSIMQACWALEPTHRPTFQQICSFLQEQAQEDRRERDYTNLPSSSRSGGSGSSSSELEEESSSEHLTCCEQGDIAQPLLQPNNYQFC
human c-Jun N-terminal Kinases (JNK2), MAPK9 (gene 5601), sequence (P45984 whole entry, looked up): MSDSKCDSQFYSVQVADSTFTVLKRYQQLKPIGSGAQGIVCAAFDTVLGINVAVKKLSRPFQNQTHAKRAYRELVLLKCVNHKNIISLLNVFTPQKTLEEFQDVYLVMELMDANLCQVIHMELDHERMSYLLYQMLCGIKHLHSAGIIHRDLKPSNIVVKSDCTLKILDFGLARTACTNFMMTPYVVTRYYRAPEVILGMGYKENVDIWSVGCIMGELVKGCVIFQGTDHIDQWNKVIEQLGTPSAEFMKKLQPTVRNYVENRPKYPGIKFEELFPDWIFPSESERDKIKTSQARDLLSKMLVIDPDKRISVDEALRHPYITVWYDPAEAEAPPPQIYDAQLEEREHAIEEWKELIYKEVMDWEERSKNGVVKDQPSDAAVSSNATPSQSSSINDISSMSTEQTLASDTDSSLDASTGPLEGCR
Mitogen-activated protein kinase 3 (Homo sapiens), sequence (P27361 whole entry, looked up): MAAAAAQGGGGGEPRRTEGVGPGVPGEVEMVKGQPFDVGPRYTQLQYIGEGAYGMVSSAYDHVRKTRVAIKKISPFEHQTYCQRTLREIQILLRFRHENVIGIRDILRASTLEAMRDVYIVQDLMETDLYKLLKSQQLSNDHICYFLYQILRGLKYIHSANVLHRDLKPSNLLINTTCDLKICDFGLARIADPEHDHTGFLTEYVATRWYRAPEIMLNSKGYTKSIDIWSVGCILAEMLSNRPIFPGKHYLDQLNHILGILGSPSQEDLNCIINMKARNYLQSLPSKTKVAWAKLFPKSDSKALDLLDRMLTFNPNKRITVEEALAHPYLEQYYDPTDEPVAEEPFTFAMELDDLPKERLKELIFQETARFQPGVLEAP
Histone deacetylase 3 (Homo sapiens), sequence (O15379 whole entry, looked up): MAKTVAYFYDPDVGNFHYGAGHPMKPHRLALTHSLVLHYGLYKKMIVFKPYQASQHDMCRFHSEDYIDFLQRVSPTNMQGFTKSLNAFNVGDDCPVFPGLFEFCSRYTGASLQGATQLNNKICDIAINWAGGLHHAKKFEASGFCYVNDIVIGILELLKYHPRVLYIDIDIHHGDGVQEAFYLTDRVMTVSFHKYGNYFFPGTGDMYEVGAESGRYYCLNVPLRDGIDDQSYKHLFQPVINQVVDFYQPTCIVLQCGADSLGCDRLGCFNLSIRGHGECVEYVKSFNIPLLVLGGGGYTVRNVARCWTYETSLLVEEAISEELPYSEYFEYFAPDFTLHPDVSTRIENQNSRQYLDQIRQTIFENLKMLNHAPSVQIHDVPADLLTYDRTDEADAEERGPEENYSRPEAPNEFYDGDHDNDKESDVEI
human Esterase Plasma (ES), BCHE (gene 590), sequence (P06276 whole entry, looked up): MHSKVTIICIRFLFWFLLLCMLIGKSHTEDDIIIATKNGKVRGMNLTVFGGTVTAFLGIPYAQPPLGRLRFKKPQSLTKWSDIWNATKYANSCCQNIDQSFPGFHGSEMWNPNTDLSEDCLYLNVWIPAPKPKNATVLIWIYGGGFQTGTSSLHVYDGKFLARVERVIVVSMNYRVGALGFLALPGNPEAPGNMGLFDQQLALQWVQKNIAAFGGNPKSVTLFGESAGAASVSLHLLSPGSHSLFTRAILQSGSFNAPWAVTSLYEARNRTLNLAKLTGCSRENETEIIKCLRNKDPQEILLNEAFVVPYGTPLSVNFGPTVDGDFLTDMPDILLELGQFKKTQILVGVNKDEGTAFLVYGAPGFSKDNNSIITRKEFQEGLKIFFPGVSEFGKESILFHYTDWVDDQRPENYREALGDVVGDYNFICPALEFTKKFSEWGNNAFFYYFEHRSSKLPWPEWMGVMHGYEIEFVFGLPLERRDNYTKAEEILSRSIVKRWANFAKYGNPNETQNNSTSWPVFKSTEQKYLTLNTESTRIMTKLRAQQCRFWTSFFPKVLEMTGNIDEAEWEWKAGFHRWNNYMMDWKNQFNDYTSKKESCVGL
human Casein Kinase 1-delta (CK1D), CSNK1D (gene 1453), sequence (P48730 whole entry, looked up): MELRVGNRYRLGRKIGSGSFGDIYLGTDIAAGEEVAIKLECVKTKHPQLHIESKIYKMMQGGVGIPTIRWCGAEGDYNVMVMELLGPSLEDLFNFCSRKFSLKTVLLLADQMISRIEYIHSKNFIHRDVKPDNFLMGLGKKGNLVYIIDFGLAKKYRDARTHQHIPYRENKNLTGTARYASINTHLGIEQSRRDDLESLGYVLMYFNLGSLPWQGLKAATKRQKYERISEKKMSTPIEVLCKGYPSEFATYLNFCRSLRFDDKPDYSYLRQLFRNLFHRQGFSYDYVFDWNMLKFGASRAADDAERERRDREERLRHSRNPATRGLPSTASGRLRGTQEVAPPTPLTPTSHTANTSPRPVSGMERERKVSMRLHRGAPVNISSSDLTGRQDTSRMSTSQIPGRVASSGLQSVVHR

Cc1[nH]nc2c1N=C(c1ccccc1Cl)c1cc([N+](=O)[O-])ccc1N2
AC50 [1]: 0.00229 µM (active) | AC50 [2]: 16.9 µM (active) | AC50 [3]: 4.93 µM (active) | AC50 [4]: 8.96 µM (active) | outcome [5]: inactive | AC50 [6]: 2.29 nM (active) | AC50 [7]: 3.28 nM (active) | AC50 [8]: 35.8 µM (active) | AC50 [9]: 25 µM (active) | AC50 [10]: 25 µM (active) | AC50 [11]: 16.2 µM (active)

O=C(NO)c1ccccc1
outcome [4]: inactive

Cc1ccc(C(=O)c2ccccc2)cc1
outcome [4]: inactive

N=C(N)c1ccc(OCCCCCOc2ccc(C(=N)N)cc2)cc1
AC50 [12]: 6.56 µM (active)

CCCCC=O
outcome [6]: inactive

CC1=NN(c2ccccc2)C(=O)C1
outcome [4]: inactive

CS(=O)(=O)c1ccc([C@@H](CC2CCCC2)C(=O)Nc2cnccn2)cc1Cl
outcome [13]: inactive | AC50 [2]: 6.36 µM (active) | outcome [14]: inactive

CC(C)(C)c1ccc(O)c(O)c1
outcome [4]: inactive

O=C(c1ccccc1)c1ccccc1
outcome [6]: inactive

CCOC(C)=O
AC50 [15]: 4.98 µM (active)

CCCCCCCCCCCCCCCCCC[N+](C)(C)Cc1ccccc1
AC50 [2]: 4.54 µM (active) | outcome [4]: inactive | outcome [15]: inactive

CCCCCCCCCCCCOS(=O)(=O)O
outcome [13]: inactive | AC50 [1]: 29.1 µM (active) | outcome [4]: inactive | outcome [16]: inactive | AC50 [8]: 37.5 µM (active) | AC50 [10]: 18.1 µM (active) | outcome [17]: inactive | AC50 [18]: 36.7 µM (active) | AC50 [19]: 43 µM (active) | AC50 [14]: 11.8 µM (active) | AC50 [20]: 42.4 µM (active)

O=C(CCCN1CCC(O)(c2ccc(Cl)cc2)CC1)c1ccc(F)cc1
AC50 [12]: 6.15 µM (active)

CCCCCCCCCCCC
outcome [4]: inactive

CCC(C)c1ccccc1O (stereo not given)
outcome [16]: inactive

O=C1NS(=O)(=O)c2ccccc21
outcome [20]: inactive
